The entries come from a sample that favours hits as a whole.
G9a block: blocks human histone lysine methyltransferase G9a; Q96KQ7; G9a H3K9 monomethylation, AlphaScreen, 2 h; Potency, µM (titrated, usually from 102 µM), most hits filed as inhibitors; actives 8.8% (n = 350,000); further: nearly all actives have a fitted effect of over 75% in size
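Compounds were preincubated with 20 nM G9a for 15 min, after which biotinylated H3K9 peptide (500 nM) and SAM (20 uM) started a 2 h room-temperature reaction. Monomethylated product was quantified by antibody-based AlphaScreen chemiluminescence.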
12-LOX inh: inhibitors of human 12S-lipoxygenase ALOX12; purified 12hLO, xylenol orange hydroperoxide absorbance; actives 1.1% (n = 580,000); Potency, µM (titrated, usually from 108 µM), usual class: inhibitors; P18054
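Hydroperoxide product was detected by ferrous iron/xylenol orange as the 573 to 405 nm absorbance ratio. Arachidonic acid at 40 uM (final) was turned over for 30 min at room temperature by 150 nM human 12hLO, pH 7.0 Hepes buffer, after 15 min compound preincubation.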
VDR inh: inhibitors of human vitamin D receptor. VDR-SRC2-3 peptide fluorescence polarization, 2 h. Potency, µM, most hits filed as inhibitors. actives 0.93% (n = 400,000). AID 504847
Target sequence (P11473 whole entry, looked up): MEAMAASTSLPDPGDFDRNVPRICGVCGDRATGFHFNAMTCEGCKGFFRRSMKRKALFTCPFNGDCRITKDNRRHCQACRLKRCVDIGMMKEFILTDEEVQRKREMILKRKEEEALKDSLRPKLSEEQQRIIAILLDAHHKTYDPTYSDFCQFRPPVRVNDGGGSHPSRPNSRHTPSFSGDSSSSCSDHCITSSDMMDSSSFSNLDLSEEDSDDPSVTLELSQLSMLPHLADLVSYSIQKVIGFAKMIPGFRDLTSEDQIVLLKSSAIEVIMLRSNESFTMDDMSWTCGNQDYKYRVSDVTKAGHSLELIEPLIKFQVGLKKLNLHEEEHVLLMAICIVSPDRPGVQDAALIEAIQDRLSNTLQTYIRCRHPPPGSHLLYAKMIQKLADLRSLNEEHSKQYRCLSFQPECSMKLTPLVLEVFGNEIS
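The screen uses fluorescence polarization to detect compounds that interfere with recruitment of the SRC2-3 coactivator peptide to VDR; plates are read after 2 h at room temperature.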
Sfp PPTase inh: inhibitors of Bacillus subtilis Sfp phosphopantetheinyl transferase | Potency, µM, most hits filed as inhibitors | actives 3.5% (n = 310,000) | Q9F4F7 | Biochemical Sfp PPTase activity, qHTS;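 further: the enzyme is Sfp with the accession as filed and its product quenches rhodamine fluorescence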
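With Hepes-Na pH 7.6 buffer containing 10 mM MgCl2, Sfp (15 nM) modified BHQ-2-YbbR (12.5 uM) using rhodamine-CoA (5 uM). Two reads 30 minutes apart at 525/598 nm yielded each well's rate.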
GRP78 ERSR act: induces the endoplasmic reticulum stress response in human glioma cells. U87-MG GRP78 promoter luciferase reporter, 16 h. Potency, µM, most hits filed as activators. actives 0.02% (n = 420,000); further: series mostly up to about 76 µM; nearly all actives have a fitted effect of over 35% in size
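ERSR induction read as luciferase luminescence (Bright-Glo, 10 min at room temperature) in stably transfected human U87-MG glioma cells exposed to compounds for 16 h, using GRP78 as sensor.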
Numbers stand for hits; - = inactive; ? = inconclusive; . = no result shown; ! = not active in a repeat; [ ] = another dose, or the depositor's remark. The call rests on the fitted dose curve; in most records, active means well fitted curve in the direction sought with a large enough effect; inconclusive means small, poorly fitted or top-dose-only effect, or another doubt; inactive means no such curve, though single readings can be large; an effect the other way counts as inactive or inconclusive.

SMILES	G9a block	12-LOX inh	VDR inh	Sfp PPTase inh	GRP78 ERSR act
CCOC(=O)C(C(C)=O)c1c(Br)c(O)c(O)c2c(C(=O)c3ccc(C)cc3)coc12 (configuration not stated)	?	?	-	13µM	?
CC(C)NC(=O)C[C@@H]1O[C@H](CNC(=O)C2CC2)[C@@H](O)[C@H]1O	.	56µM	.	.	.
Cc1c(C(=O)O)cccc1-c1ccc(/C=C2\SC(=O)NC2=O)o1	.	-	-	-	-
CC(C)CC(=O)NCCC1CCN(C(=O)NC2CCCCC2)CC1	.	-	.	.	.
CC1=CC(C)(C)NC(=S)N1c1cccc(C)c1	-[12.7 µM]	?	-	-	-
CCN(CC)CCCNC(=O)CCC(=O)NNc1nc2ccccc2c2nc(C)nn12	-	-	79µM!	-	-
CCc1ccc(NC(=O)CC2C(=O)N(c3cccc(OC)c3)C(=O)N2C2CCCC2)cc1 (configuration not stated)	7.9µM	-	-	.	-
CCN(CC)c1ccc(NC(=O)CN2C(=O)c3cccnc3Oc3ccccc32)c(C)c1	8.91µM	-	-	.	-
O=S(=O)(NC[C@H]1O[C@@H](CO)[C@@H](O)[C@H]1N1CCCC1)c1cccs1	.	16µM	.	.	.
CCCCCC1=CCC/C1=N/NC(=S)NCCOC	.	39.8µM	.	.	.
O=S(=O)(Nc1cccc(-c2ccc(N3CCCCCC3)nn2)c1)c1cccc(F)c1	32µM!	-	-	-	-
CCCCC(=O)NNC(=S)NC(=O)c1ccc([N+](=O)[O-])cc1	2.8µM	?	?	20µM	-
CC(C)(C)NC(=O)CN1CCN(C(=O)c2cc3cc(F)ccc3[nH]2)CC1	.	-	.	.	.
Cn1c(Br)nc2c1c(=O)n(Cc1ccccc1Cl)c(=O)n2C	.	-	.	.	.
CC1CCCCN1C/C=C/c1ccccc1[N+](=O)[O-] (configuration not stated)	-	-	-	-	-
COc1ccc2[nH]c(=O)c(CN(Cc3nnnn3Cc3ccco3)C3CCCCC3)cc2c1	39.8µM	-	79.4µM	8.91µM	-
COC(=O)C1=C(C)N(Cc2ccccc2)C(=O)N[C@H]1c1ccc(Br)cc1	-	-	-	-	-
S=c1[nH]nc(-c2ccc(Cl)cc2)n1/N=C/C=C/c1ccco1	.	14µM	-	56µM	-
CNC1(C)C2CCC(C2)C1(C)C (configuration not stated)	-	.	-	-	-
COc1ccc(NC(=O)C(CCSC)N2C(=O)c3ccccc3C2=O)cc1 (configuration not stated)	?	-	-	50.1µM	-
CN(C)CC(C)(C)CNS(=O)(=O)c1cccc(Cl)c1Cl	8.9µM	?	-	-	-
COc1ccc(-c2nnc(C3CCN(C(=O)c4ccccc4F)CC3)o2)cc1	14µM	?	-	.	-
S=c1[nH]nc(Nc2cccc(Cl)c2)s1	1.4µM	?	-	40µM	-
CN(CCc1ccccn1)c1ccccc1	.	?	-	.	-
COc1ccc(Br)cc1[C@@H]1Nc2ccc(C(=O)O)cc2[C@@H]2C=CC[C@@H]21	?	?	-	.	-
SMILES	G9a block	12-LOX inh	VDR inh	Sfp PPTase inh	GRP78 ERSR act
CCCCC(Sc1nnc(C)n1-c1ccccc1C)C(=O)Nc1cc(C)on1 (configuration not stated)	.	-	.	.	.
NC(=O)c1ccc(OCC2CCCO2)cc1 (configuration not stated)	-	-	-	-	-
Cc1cc(C(=O)OCC(=O)NC(C)c2ccccc2)c2ccccc2n1 (configuration not stated)	.	-	.	.	.
COC(=O)C1=C(C)N(Cc2ccc(Cl)cc2)C(=S)NC1c1ccccc1 (configuration not stated)	.	40µM	.	.	.
Cc1ccc(NC(=O)CN(C)C(=O)c2ccc3[nH]c4c(c3c2)CC(C)CC4)cc1 (configuration not stated)	?	-	-	.	-
O=C(O)CN1C(=O)/C(=C\c2cc(Br)ccc2OCc2ccccc2F)SC1=S	39.8µM	?	?	-	-
Cc1cc(=O)n(C)c(=O)n1CCCCCOc1cccc([N+](=O)[O-])c1	-	-	-	-	-
Cc1ccc(-c2cc(C(=O)NC3CC3)c3ccccc3n2)o1	.	13µM	.	.	.
COc1ccc2c(c1O)Cc1ccccc1C2=O	?	.	-	45µM	-
CNC(=O)/C(C#N)=C/c1cn(CC(=O)NCc2ccco2)c2ccccc12	-	?	-	-	-
CCOc1ccc(CN2CCNC(=O)C2CC(=O)NCCc2ccccn2)cc1 (configuration not stated)	56µM	-	-	-	-
O=C1[C@H]2CN(Cc3cccc(Cl)c3)C[C@H]2C(=O)N1CCN1CCc2ccccc2C1	.	-	.	.	.
